From PubChem BioAssay
The list is not random: actives were taken first. Their share in the collection is about 4.1%.
SUMO Mot1 rescue – inhibitors of SUMOylation pathway: yeast Mot1-301 growth rescue | S. cerevisiae Mot1-301 growth rescue, ATP luminescence, 38.5C; percent above DMSO median, 100 means doubled | growth rescue, % at 18.8 µM | AID 2716 | 320,000 compounds, 1% hits;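 active means every valid replicate shows activation above 250% relative to neutral control wells; inactive means the rest, any valid replicate at or below 250%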;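 further: OY570 slx delta 5 strain wells were the positive control but not used for scaling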
CHT block – human CHT choline transport inhibition; AID 488975; B-score at 10 µM; 310,000 compounds, 0.86% hits; Q9GZV3; CHT-expressing cells, membrane potential dye, choline response; active compounds read low;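 active means B-score over 3 SD under the library average, and starting fluorescence ratio not unusually high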;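 further: choline stimulus applied at its EC90 after an EC20 pre-addition; B-score computed on integrated fluorescence ratio after choline addition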
MEKK2wt PB1 HTS – raises or lowers MEK5 binding to wildtype human MEKK2 PB1 domain | 290,000 compounds, 1.1% hits | AID 1531 | Q9Y2U5 | binding response (% of control), % at 10 µM | bead flow cytometry, Alexa488-MEK5 binding to MEKK2 WT; actives lie on both sides; in the data active means binding response below about 67% or above about 130%
MEKK3 PB1 HTS – MEKK3-MEK5 PB1 interaction, increase or decrease; Q99759; bead-based flow cytometry, Alexa488-MEK5 binding to MEKK3; actives lie on both sides; 0 = blocked by unlabeled MEK5, 100 = vehicle; binding response (% of control), % at 10 µM; 290,000 compounds, 1.4% hits;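 active means binding response more than 3 SD above or below the average of its plate-row segment, actives on both sides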;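 further: Alexa488 bead fluorescence after subtracting the streptavidin-only scavenger bead signal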
Target sequence (Q99759 whole entry, looked up): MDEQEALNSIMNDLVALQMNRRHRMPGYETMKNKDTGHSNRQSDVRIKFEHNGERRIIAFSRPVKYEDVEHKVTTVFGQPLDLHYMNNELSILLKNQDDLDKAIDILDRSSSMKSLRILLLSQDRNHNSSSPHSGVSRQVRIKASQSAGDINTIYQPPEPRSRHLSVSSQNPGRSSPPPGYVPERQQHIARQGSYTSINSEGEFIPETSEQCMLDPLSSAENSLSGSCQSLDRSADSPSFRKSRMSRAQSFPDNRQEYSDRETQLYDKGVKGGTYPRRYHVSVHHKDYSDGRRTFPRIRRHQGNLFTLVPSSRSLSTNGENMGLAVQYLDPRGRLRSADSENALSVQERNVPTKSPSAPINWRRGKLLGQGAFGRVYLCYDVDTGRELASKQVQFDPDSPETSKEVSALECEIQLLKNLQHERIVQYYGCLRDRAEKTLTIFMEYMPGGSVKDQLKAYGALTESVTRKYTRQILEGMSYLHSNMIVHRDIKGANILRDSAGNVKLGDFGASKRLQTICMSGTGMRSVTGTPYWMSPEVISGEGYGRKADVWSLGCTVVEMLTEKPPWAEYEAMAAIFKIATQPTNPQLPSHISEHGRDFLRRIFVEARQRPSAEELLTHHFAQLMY
MEKK2 mut-MEK5 – signal of MEK5 binding to mutant human MEKK2 PB1 domain; bead flow cytometry, Alexa488-MEK5 binding to MEKK2 mutant; percent response, % at 10 µM; 290,000 compounds, 0.35% hits; AID 1530; in the data active means percent response above about 24%, passing the limit was not always enough
CHT PAM – allosteric activators of human choline transporter CHT; Q9GZV3; CHT-expressing cells, membrane potential dye, choline EC20; active compounds read high; LV-AA mutant CHT in HEK293 cells; B-score at 10 µM; 310,000 compounds, 0.49% hits;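 active means initial fluorescence not abnormally high and integrated response B-score, plate-corrected, over 3 SD above library mean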
CHT inh conf – human CHT inhibition, confirmatory screen; shares compounds with CHT block; CHT-expressing cells, choline membrane potential dye; LV-to-AA substituted CHT, HEK293 cells; CHT activity remaining % of control (active compounds read low), % at 10 µM; 2,400 compounds, 70% hits; AID 493221;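 active means choline transporter activity left, mean of duplicates at 10 µM, below buffer-only control mean minus 3 SD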;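 further: depolarization triggered by choline at its EC90 following an EC20 pre-addition; 0% = hemicholinium-3 full block and 100% = buffer-only control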
HEK293 CHT ctr – CHT inhibitor counter-screen hit in parental HEK293 cells | shares compounds with CHT block | membrane potential ratio readout (active if shifted either direction beyond buffer ±3SD; no single direction) at 10 µM | 2,400 compounds, 4% hits | membrane potential dye, choline response; active = decrease or increase beyond buffer ±3SD;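 further: parental cells lack the transporter so any hit is non-specific; ratio is peak minus trough fluorescence over baseline after EC90 choline challenge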
* = called active by the depositor; i = inactive; nt = no result given.

SMILES | SUMO Mot1 rescue | CHT block | MEKK2wt PB1 HTS | MEKK3 PB1 HTS | MEKK2 mut-MEK5 | CHT PAM | CHT inh conf | HEK293 CHT ctr
Cn1cc([N+](=O)[O-])c(C(=O)NCc2ccco2)n1 | -22 | i | 102 | 111 | -2 | i | nt | nt
CCOC(=O)N1CCC(NS(=O)(=O)c2ccc3c(c2)oc(=O)n3C)CC1 | -9 | i | 99 | 102 | -3 | i | nt | nt
S=C(NCCCN1CCOCC1)Nc1cccc(-c2nnc3n2CCCCC3)c1 | 147 | -5.2* | 94 | 98 | 0 | i | 61%* | i
C=CCNc1oc(COc2ccc(C)cc2)nc1C#N | 3 | i | 93 | 92 | -3 | i | nt | nt
CC(C)(C)NCc1cccn1-c1sc2c(c1C#N)CCCC2 | 0 | -6.3* | 100 | 105 | -2 | i | 20%* | -17*
Cc1ccc(CS(=O)Cc2ccc(C(=O)NC3CCCC(C)C3C)o2)cc1 (configuration not stated) | 18 | -9.7* | 104 | 104 | 2 | i | 20%* | i
CC1CC(C)CN(c2nc3c(c(=O)n(C)c(=O)n3C)n2CCSc2ncccn2)C1 (configuration not stated) | 39 | i | 111 | 104 | 11 | i | nt | nt
COc1ccc(CCC(=O)N2c3ccccc3CC2C)cc1 (configuration not stated) | -5 | -5.4* | 96 | 102 | 6 | i | i | i
CN(C)CCNC(=O)c1ccccc1 | 9 | i | 100 | 104 | 1 | i | nt | nt
Cc1[nH]c(C)c(S(=O)(=O)N2CCN(c3ccc(Cl)cc3)CC2)c1C(=O)N1CCCC1 | 14 | i | 106 | 103 | 3 | i | nt | nt
COc1cccc(-c2nc(-c3ccccc3)nc(N3CCN(C)CC3)c2C#N)c1 | 35 | i | 136 | 100 | 12 | i | nt | nt
Cc1nn(C(C)C(=O)N2CCOCC2)c(C)c1[N+](=O)[O-] (configuration not stated) | 356 | i | 104 | 98 | 6 | i | nt | nt
CC(=O)Nc1ccc(S(=O)(=O)Nc2nc3ccccc3nc2Nc2ccc(N)cc2)cc1 | -8 | -5.1* | 103 | 111 | 5 | i | 67%* | i
Cc1ccc(N2CC(C(=O)Nc3ncc([N+](=O)[O-])s3)CC2=O)cc1 (configuration not stated) | -3 | -5* | 99 | 92 | -3 | i | 50%* | i
Cc1noc(C)c1COc1ccc(C(=O)Nc2nnc(CC(C)C)s2)cc1 | 15 | nt | nt | nt | nt | nt | nt | nt
O=C(NC(=S)Nc1ccc2c(c1)OCCO2)c1ccccc1F | 88 | i | 100 | 94 | 3 | i | nt | nt
COC(=O)CCC(=O)OC1(C)C(=O)C=C2C=C(C3CC3)N(c3ccccc3)C=C2C1=O (configuration not stated) | 18 | i | 92 | 95 | 6 | i | nt | nt
Cc1nn(Cc2ccccc2Cl)c(C)c1NC(=O)c1noc2c1CCCCC2 | 6 | -5.7* | 100 | 104 | 5 | i | 41%* | i
CC(C)(C)c1nc2cc(Cl)c([N+](=O)[O-])cc2o1 | 7 | -14* | 93 | 104 | -8 | i | i | i
Cc1ccccc1/C=C/C(=O)NCC(=O)N1CCC(N(C)C2CCCCC2C)CC1 (configuration not stated) | 15 | -13* | 113 | 96 | 5 | i | 21%* | i
CC(C)c1nnc(NC(=O)c2nc(S(=O)(=O)Cc3ccc(F)cc3)ncc2Cl)s1 | -10 | -6.2* | 95 | 98 | 1 | i | 19%* | i
Cc1ccc(CN2CCC(N3CC(C)OC(C)C3)CC2)cc1 (configuration not stated) | 54 | i | 104 | 102 | 9 | i | nt | nt
CCOc1ccc(C(C)=O)cc1COc1cccnc1[N+](=O)[O-] | 5 | i | 105 | 105 | 10 | i | nt | nt
COCCN(C(=O)CCC(=O)Nc1cc(C)on1)C(C(=O)NC(C)(C)C)c1cccc(OC)c1OC (configuration not stated) | -28 | -5.8* | 95 | 101 | 3 | i | i | i
CCCN1CNC(=S)N(c2ccc(C(=O)OCC)cc2)C1 | -1 | i | 98 | 92 | -1 | i | nt | nt
SMILES | SUMO Mot1 rescue | CHT block | MEKK2wt PB1 HTS | MEKK3 PB1 HTS | MEKK2 mut-MEK5 | CHT PAM | CHT inh conf | HEK293 CHT ctr
CN(C)CCNC(=O)C(=O)c1c(-c2ccccc2)cc2ccccn12 | -10 | i | 99 | 103 | -3 | i | nt | nt
O=C(c1ccc(COc2ccc(Cl)cc2)o1)N1N=C(C(F)F)CC1(O)C(F)F (configuration not stated) | 120 | i | 89 | 106 | 2 | i | nt | nt
CCn1cc(C(=O)NCCCN2CC(C)CC(C)C2)c(=O)c2cc(S(=O)(=O)N(C)C3CCCCC3)ccc21 (configuration not stated) | -9 | -5* | 120 | 103 | 3 | i | 45%* | 2.9*
O=[N+]([O-])c1cc(C(F)(F)F)ccc1NC1CCN(Cc2ccccc2)CC1 | 81 | i | 109 | 100 | -1 | i | nt | nt
Cc1cc(-c2ccccc2)n(-c2ccc(C(=O)N3CCN(c4ncccn4)CC3)cc2)n1 | 15 | -6.4* | 102 | 98 | 0 | i | 71%* | i
COc1cc(C(CC(=O)N2CCOCC2)c2c(OC)cc(OC)c3ccc(=O)oc23)cc(OC)c1OC (configuration not stated) | 6 | i | 134 | 118 | 3 | i | nt | nt
CC1CCCC(C)N1C(=O)Cc1ccccc1 (configuration not stated) | 383 | i | 76 | 71 | -14 | i | nt | nt
COc1ccc(-c2nc3cc([N+](=O)[O-])ccc3o2)cc1 | 1 | -5.2* | 100 | 105 | 9 | i | i | i
CCCCN(CC(O)COc1cccc(C)c1)CC(O)COc1cccc(C)c1 (configuration not stated) | -10 | i | 121 | 107 | 1 | i | nt | nt
O=C(O)COc1ccccc1/C=N/NC(=O)c1ccc(F)cc1 | -5 | i | 99 | 102 | -2 | i | nt | nt
CCOC(=O)N1CCN(C(=O)C2CCCN(c3ncnc4c3nc3n4CCCCC3)C2)CC1 (configuration not stated) | 0 | -9.3* | 104 | 100 | 5 | i | 11%* | i
Cc1cccc(NC(=O)c2ccccc2O)c1C | 2 | -6.4* | 83 | 82 | -10 | i | 69%* | i
O=[N+]([O-])c1ccc(CSc2nnc3ccccn23)cc1 | -4 | -13* | 98 | 101 | -1 | i | 8.8%* | i
Cn1c(SCC(=O)N2CCCC2)nnc1-c1cnccn1 | 5 | i | 93 | 98 | -9 | i | nt | nt
